Holding throughout (assay): protein-binding microarray (PBM); PBM: ~300 nM protein, 6 mM HEPES pH 7.8, 80 mM KCl, 0.5 mM EDTA, 0.5 mM EGTA, 6% glycerol, 35 ng/ul poly-dIdC, 1% milk, 1 h, room temperature; Ap Aiptasia and Nv Nematostella (sea anemones) / Co Capsaspora / Aq Amphimedon (sponge) / Dm Drosophila / Hu human; RHD is the Rel homology domain; high values mean tight binding
Holding throughout (conditions): dsDNA, one strand shown

Experiment [1] deals with T1, GST-Ap-NF-kB RHD (Exaiptasia pallida (Aiptasia), UniProt A0A913YAJ5 2-422).
T1 sequence: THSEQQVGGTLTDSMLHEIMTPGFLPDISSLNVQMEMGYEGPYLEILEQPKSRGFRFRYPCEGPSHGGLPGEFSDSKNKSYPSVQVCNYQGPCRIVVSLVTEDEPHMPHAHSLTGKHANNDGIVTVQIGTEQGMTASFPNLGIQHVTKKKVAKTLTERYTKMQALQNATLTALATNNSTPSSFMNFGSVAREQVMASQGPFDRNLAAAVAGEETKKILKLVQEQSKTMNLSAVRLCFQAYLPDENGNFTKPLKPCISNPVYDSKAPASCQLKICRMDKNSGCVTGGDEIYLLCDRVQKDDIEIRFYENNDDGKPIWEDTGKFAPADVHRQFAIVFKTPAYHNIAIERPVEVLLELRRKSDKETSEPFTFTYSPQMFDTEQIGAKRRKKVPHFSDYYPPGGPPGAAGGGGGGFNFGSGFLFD

Experiment [2] concerns the target T2, GST-Nv-NF-kB (Cys allele) (Nematostella vectensis, UniProt E5G601 2-411).
T2 sequence: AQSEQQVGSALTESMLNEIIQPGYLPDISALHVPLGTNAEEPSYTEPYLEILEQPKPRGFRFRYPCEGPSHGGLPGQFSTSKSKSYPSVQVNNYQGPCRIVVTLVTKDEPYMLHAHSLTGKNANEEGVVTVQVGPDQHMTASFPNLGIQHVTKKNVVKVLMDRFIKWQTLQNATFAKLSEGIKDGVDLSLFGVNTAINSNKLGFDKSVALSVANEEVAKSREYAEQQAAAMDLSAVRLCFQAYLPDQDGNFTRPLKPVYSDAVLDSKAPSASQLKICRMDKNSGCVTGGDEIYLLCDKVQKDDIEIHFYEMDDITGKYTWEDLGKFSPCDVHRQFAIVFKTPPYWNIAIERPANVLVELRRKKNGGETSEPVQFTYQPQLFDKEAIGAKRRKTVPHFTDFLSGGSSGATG

Experiment [3] has as its target T3, GST-Co-NF-kB (Capsaspora owczarzaki, UniProt F1ARL5 200-546).
T3 sequence: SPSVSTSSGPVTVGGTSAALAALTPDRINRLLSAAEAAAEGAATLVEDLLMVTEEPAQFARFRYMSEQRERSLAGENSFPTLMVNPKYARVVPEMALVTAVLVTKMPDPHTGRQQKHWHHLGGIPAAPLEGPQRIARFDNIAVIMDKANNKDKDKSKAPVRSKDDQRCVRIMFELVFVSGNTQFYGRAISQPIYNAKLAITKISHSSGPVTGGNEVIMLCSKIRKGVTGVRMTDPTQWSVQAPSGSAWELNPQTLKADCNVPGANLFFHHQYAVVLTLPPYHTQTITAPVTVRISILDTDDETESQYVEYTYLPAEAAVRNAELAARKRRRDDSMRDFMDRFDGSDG

In experiment [4] the target is T4, GST-Dm-Relish (Drosophila melanogaster, UniProt Q94527 99-473).
T4 sequence: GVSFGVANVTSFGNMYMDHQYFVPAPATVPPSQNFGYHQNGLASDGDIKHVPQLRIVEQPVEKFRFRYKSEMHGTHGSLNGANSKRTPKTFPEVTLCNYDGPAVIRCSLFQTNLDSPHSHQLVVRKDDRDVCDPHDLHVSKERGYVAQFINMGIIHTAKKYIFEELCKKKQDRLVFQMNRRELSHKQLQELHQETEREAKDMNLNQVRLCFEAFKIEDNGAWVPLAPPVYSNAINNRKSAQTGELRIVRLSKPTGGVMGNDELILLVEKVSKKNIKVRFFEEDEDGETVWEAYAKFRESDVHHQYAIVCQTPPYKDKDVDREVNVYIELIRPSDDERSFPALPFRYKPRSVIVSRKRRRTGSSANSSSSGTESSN

For experiment [5], the target named is T5, GST-Aq-NF-kB (Amphimedon queenslandica, UniProt A9Y5G7 2-389).
T5 sequence: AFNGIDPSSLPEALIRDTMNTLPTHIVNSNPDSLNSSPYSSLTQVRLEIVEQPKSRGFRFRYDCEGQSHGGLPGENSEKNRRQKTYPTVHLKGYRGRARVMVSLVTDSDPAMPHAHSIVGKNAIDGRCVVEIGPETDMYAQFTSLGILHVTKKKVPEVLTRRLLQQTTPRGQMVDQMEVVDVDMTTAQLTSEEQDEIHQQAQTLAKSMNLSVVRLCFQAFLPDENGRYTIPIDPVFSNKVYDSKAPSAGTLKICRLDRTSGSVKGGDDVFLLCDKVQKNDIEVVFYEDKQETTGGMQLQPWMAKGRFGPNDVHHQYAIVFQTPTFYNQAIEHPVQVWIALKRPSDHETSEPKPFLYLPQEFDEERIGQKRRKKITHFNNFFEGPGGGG

The target in experiment [6] is GST-Hu-p50 (Homo sapiens, UniProt P19838 7-356).
Experiment [7] deals with T6, GST-Nv-NF-kB (Ser allele) (Nematostella vectensis, UniProt A7UNT2 2-411).
T6 sequence: T2 sequence with Q21R, C66S, S207N, E215Q, V217A, E225K, A268E, D399E

Changes are numbered by the printed parent chain.

GST-Hu-p50, sequence (P19838 7-356): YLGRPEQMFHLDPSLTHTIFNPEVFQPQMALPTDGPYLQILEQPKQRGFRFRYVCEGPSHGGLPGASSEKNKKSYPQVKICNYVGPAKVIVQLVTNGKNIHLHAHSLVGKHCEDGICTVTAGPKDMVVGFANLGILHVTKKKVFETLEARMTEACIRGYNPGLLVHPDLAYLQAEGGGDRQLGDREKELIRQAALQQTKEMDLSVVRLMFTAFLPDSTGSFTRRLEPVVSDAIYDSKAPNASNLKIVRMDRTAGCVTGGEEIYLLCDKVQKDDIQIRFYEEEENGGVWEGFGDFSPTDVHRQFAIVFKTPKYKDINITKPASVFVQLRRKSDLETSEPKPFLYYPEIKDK

As for “CCGATTAACATCAGGGACTTTAATGATGTTAATCGGGTCTTGATTCGCTTGACGCTGCTG”, the binding signal in experiment [1] stood at 4.47 z-score; in experiment [2] it was 5.92 z-score; in experiment [3] it was 1.03 z-score; in experiment [4], 5.04 z-score; in experiment [5] it was 5.12 z-score; in experiment [6] it was 5.02 z-score.

With “CCGATTAACATCAGGGGTAGAACTGATGTTAATCGGGTCTTGATTCGCTTGACGCTGCTG”, the binding signal in experiment [1] is 1.85 z-score; in experiment [7] it was 1.11 z-score; in experiment [3], 5.07 z-score; in experiment [5], 1.92 z-score; in experiment [6], 1.99 z-score.

For the sequence “CCGATTAACATCACGGTGTTTCCTGATGTTAATCGGGTCTTGATTCGCTTGACGCTGCTG”, the binding signal in experiment [1] came to 1.53 z-score; in experiment [2] it was 1.22 z-score; in experiment [4] it was 2.06 z-score; in experiment [5], 2.67 z-score; in experiment [6], 2.96 z-score.

Turning to “CCGATTAACATCAAAATAGCCCCTGATGTTAATCGGGTCTTGATTCGCTTGACGCTGCTG”, the binding signal in experiment [1] amounted to 5.32 z-score; in experiment [2], 5.99 z-score; in experiment [3], 1.88 z-score; in experiment [4], 4.12 z-score; in experiment [5], 5.87 z-score; in experiment [6], 5.38 z-score.

On to “CCGATTAACATCACGGAAATACCTGATGTTAATCGGGTCTTGATTCGCTTGACGCTGCTG”, for which the binding signal stood at 1.01 z-score in experiment [1]; 1.39 z-score in experiment [7]; 2.56 z-score in experiment [4]; 4.47 z-score in experiment [5]; 1.12 z-score in experiment [6].

For the sequence “CCGATTAACATCACGGGAAGCCCTGATGTTAATCGGGTCTTGATTCGCTTGACGCTGCTG”, the binding signal in experiment [1] was found to be 2.49 z-score; in experiment [2], 1.91 z-score; in experiment [4], 7.08 z-score; in experiment [5], 4.42 z-score; in experiment [6] it was 1.11 z-score.

For the sequence “CCGATTAACATCAAAATTTACCGTGATGTTAATCGGGTCTTGATTCGCTTGACGCTGCTG”, the binding signal in experiment [2] was determined as 1.63 z-score; in experiment [7], 3.7 z-score; in experiment [3] it was 1.05 z-score; in experiment [4], 3.37 z-score; in experiment [5] it was 2.12 z-score; in experiment [6], 2.17 z-score.

As for “CCGATTAACATCATTCCGGGAAATGATGTTAATCGGGTCTTGATTCGCTTGACGCTGCTG”, the binding signal in experiment [2] amounted to 2.87 z-score; in experiment [7], 3.44 z-score; in experiment [3], 2.74 z-score; in experiment [5], 1.95 z-score; in experiment [6], 1.99 z-score.

As to “CCGATTAACATCAAGGAATTTTCTGATGTTAATCGGGTCTTGATTCGCTTGACGCTGCTG”, the binding signal is 1.08 z-score in experiment [2], 1.93 z-score in experiment [4], 2.26 z-score in experiment [5] and 1.18 z-score in experiment [6].

On to “CCGATTAACATCAGTTTCCCAAATGATGTTAATCGGGTCTTGATTCGCTTGACGCTGCTG”, for which the binding signal in experiment [2] was 2.56 z-score; in experiment [7], 3.42 z-score; in experiment [3], 2.19 z-score; in experiment [4] it was 1.2 z-score; in experiment [5] it was 1.17 z-score; in experiment [6], 1.81 z-score.

Consider “CCGATTAACATCAAGAATTTTCCTGATGTTAATCGGGTCTTGATTCGCTTGACGCTGCTG”, for which the binding signal came out at 1.03 z-score in experiment [7], 1.12 z-score in experiment [5] and 1.25 z-score in experiment [6].

Regarding “CCGATTAACATCATAATGGGAAATGATGTTAATCGGGTCTTGATTCGCTTGACGCTGCTG”, the binding signal was 2.83 z-score in experiment [2]; 2.35 z-score in experiment [7]; 1.93 z-score in experiment [3]; 1.68 z-score in experiment [5]; 2.18 z-score in experiment [6].

“CCGATTAACATCAGTTGGGAAAATGATGTTAATCGGGTCTTGATTCGCTTGACGCTGCTG”: the binding signal in experiment [2] came out at 3.62 z-score; in experiment [7] it was 4.31 z-score; in experiment [3] it was 2.64 z-score; in experiment [5] it was 1.77 z-score; in experiment [6], 2.33 z-score.

As for “CCGATTAACATCAGCCCCGGTGTTGATGTTAATCGGGTCTTGATTCGCTTGACGCTGCTG”, the binding signal was determined as 2.1 z-score in experiment [1], 1.61 z-score in experiment [3], 2.37 z-score in experiment [5] and 1.58 z-score in experiment [6].

Consider “CCGATTAACATCACTTCGGGAAATGATGTTAATCGGGTCTTGATTCGCTTGACGCTGCTG”, for which the binding signal in experiment [2] worked out at 2.8 z-score; in experiment [7], 1.97 z-score; in experiment [3] it was 2.89 z-score; in experiment [5], 2.16 z-score; in experiment [6] it was 1.48 z-score.

Regarding “CCGATTAACATCAAGGGCTTTCCTGATGTTAATCGGGTCTTGATTCGCTTGACGCTGCTG”, the binding signal turned out to be 1.28 z-score in experiment [1], 2.98 z-score in experiment [4], 3.6 z-score in experiment [5] and 1.47 z-score in experiment [6].

For “CCGATTAACATCAAAATTTTTCCTGATGTTAATCGGGTCTTGATTCGCTTGACGCTGCTG”, the binding signal stood at 1.42 z-score in experiment [7]; 1.06 z-score in experiment [3]; 2.86 z-score in experiment [4]; 1.46 z-score in experiment [5]; 1.87 z-score in experiment [6].

For “CCGATTAACATCAGGTATTTTACTGATGTTAATCGGGTCTTGATTCGCTTGACGCTGCTG”, the binding signal was 2.63 z-score in experiment [7], 4.67 z-score in experiment [4], 1.93 z-score in experiment [5] and 2 z-score in experiment [6].

For the sequence “CCGATTAACATCAGAAATTGCCCTGATGTTAATCGGGTCTTGATTCGCTTGACGCTGCTG”, the binding signal in experiment [2] turned out to be 1.33 z-score; in experiment [5] it was 2.44 z-score; in experiment [6], 1.68 z-score.

As for “CCGATTAACATCAGGTTATTCCATGATGTTAATCGGGTCTTGATTCGCTTGACGCTGCTG”, the binding signal in experiment [7] amounted to 2.28 z-score; in experiment [4] it was 2.41 z-score; in experiment [5], 1.85 z-score; in experiment [6], 3.32 z-score.

In the case of “CCGATTAACATCAGGAAATTCCATGATGTTAATCGGGTCTTGATTCGCTTGACGCTGCTG”, the binding signal was 1.06 z-score in experiment [2], 1.68 z-score in experiment [4], 3.91 z-score in experiment [5] and 1.1 z-score in experiment [6].

The values are drawn from article PMC5700166.
